How the values were obtained:
Format in all cases: functional
[1] = target: Solute carrier family 2, facilitated glucose transporter member 1 (Homo sapiens) (UniProt P11166); test: ST_JUDE_LEISH: Cytotoxicity at 2uM final concentration against transgenic Leishmania Mexicana promastigotes LmGLUT1 that are glucose transport deficient and complemented with the human glucose transporter GLUT1. Activity is measured by DNA content using SYBR green in vitro
[2] = target: Hexose transporter 1 (Plasmodium falciparum) (UniProt O97467); test: ST_JUDE_LEISH: Cytotoxicity at 2uM final concentration against transgenic Leishmania Mexicana promastigotes LmPfHT that are glucose transport deficient and complemented with the Plasmodium falciparum hexose transporter. Activity is measured by DNA content using SYBR green in vitro
[3] = target: Glucose transporter (Leishmania mexicana) (UniProt O61059); test: ST_JUDE_LEISH: Cytotoxicity at 2uM final concentration against transgenic Leishmania Mexicana promastigotes LmGT2 that are glucose transport deficient and complemented with the L. Mexicana glucose transporter 2. Activity is measured by DNA content using SYBR green in vitro

Sequence of Solute carrier family 2, facilitated glucose transporter member 1 (Homo sapiens) (P11166 whole entry): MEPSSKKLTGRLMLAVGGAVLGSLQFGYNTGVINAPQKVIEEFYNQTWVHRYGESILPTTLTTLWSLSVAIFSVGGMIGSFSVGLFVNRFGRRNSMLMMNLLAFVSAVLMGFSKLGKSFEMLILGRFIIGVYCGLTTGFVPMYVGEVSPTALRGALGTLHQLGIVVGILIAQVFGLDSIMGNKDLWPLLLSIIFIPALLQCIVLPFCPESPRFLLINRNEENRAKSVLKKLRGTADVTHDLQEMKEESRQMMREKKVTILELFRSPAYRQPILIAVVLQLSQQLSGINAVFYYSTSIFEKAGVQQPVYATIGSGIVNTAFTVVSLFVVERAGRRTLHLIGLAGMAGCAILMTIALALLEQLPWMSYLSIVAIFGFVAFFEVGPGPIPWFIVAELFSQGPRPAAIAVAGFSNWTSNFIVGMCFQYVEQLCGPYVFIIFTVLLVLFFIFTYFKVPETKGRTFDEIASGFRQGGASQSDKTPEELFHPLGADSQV

| SMILES | inhibition [1] [%] | inhibition [2] [%] | inhibition [3] [%] |
| --- | --- | --- | --- |
| O=C(CSc1nccn1C1CCCCC1)Nc1cc(C(F)(F)F)ccc1Cl | 8.56 | 9.47 | 7.3 |
| Clc1ccc(C=NN=c2cc[nH]c3ccccc23)cc1 | 9.89 | 8.46 | 6.25 |
| OCCN1CCN(Cc2ccc(-c3cccc(-c4nc5cc(C(F)(F)F)ccc5[nH]4)c3)cc2)CC1 | 7.65 | 7.08 | 7.33 |
| COc1ccc(CNCCCCCCNCc2ccc(OC)c3ccccc23)c2ccccc12 | 59.7 | 97.2 | 103 |
| CC1CCCN(Cc2cc(Cl)cc(Cl)c2O)C1 (centres undefined) | -1.08 | -0.95 | -1.76 |
| CN1CCCC(CN2CCN(Cc3ccc(-c4cccc(-c5nc6ccccc6[nH]5)c4)cc3)CC2)C1 (centres undefined) | 3.67 | 2.47 | 3.47 |
| COc1ccc(O)c(-c2sc(N=C(N)N)nc2-c2ccccc2)c1 | 1.77 | 2.67 | 3.42 |
| CC(=NNC(S)=NC(c1ccccc1)c1ccccc1)c1ccccn1 | 61 | 58.8 | 32 |
| c1cc(CN2CCC(CCN3CCCCC3)CC2)cc(-c2cccc(-c3nc4ccccc4[nH]3)c2)c1 | 2.17 | 2.55 | 3.39 |
| CC(C)N1CCC(N(Cc2ccc(-c3ccc(C(F)(F)F)cc3)cc2)C(=O)Cn2c(SCc3cccc(F)c3F)cc(=O)c3ccccc32)CC1 | -0.18 | 1.73 | 0.55 |
| Cc1nc(NCc2ccccc2)cc(NCC(O)c2ccc(O)cc2)n1 (centres undefined) | 8.37 | 8.57 | 7.2 |
| Cc1nc2ccccc2n1C1CC2CCC(C1)N2CCCC1(c2ccccc2)CCN(C(=O)OCc2ccccc2)CC1 (centres undefined) | 3.25 | 0.85 | 2.57 |
| Cc1cc(N(C)C)nc(Nc2ccc(NS(=O)(=O)c3ccccc3)cc2)n1 | 7.64 | 10.6 | 5.82 |
